LANA-H2B inh = blockers of LANA interaction with H2A/H2B – biochemical, FP readout, HTS, primary screen. inhibition, % (concentration not given with the values). AID 2629, 2010. hit rate 0.6% among 320,000. cell-free LANA-H2A/H2B peptide, fluorescence polarization; in the data active means inhibition mostly above about 10%, no sharp cut-off; inactive means mostly below about 6.7%
Mot1-301 SUMO = yeast Mot1-301 growth rescue at high temperature, primary screen, SUMOylation pathway inhibitor project, S. cerevisiae, ATP luminescence, 38.5C; S. cerevisiae Mot1-301 growth rescue; percent above DMSO median, 100 means doubled; growth rescue, % at 18.8 µM; hit rate 1% among 320,000; AID 2716, 2010;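 active means every valid replicate shows activation above 250% relative to neutral control wells; inactive means the rest, any valid replicate at or below 250%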
IDE inh = human IDE inhibitors in live cells, primary screen, fluorescence polarization, HEK cells, FAbetaB substrate | Insulin-degrading enzyme (Homo sapiens), P14735 | FAbetaB cleavage | inhibition, % at 5.59 µM | hit rate 0.41% among 320,000;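 active means percent inhibition above the average of all tested compounds plus 3 SD, set per screening campaign, cut at about 16% in these data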;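 further: IDE supplied by intact live HEK cells; FP after avidin binding of uncleaved biotin substrate so inhibition keeps polarization high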
IDE act = human IDE activators in live cells, primary screen, fluorescence polarization, HEK cells, FAbeta-B substrate | hit rate 0.073% among 340,000 | FAbeta-B cleavage; 0% vehicle, 100% cell-free pure enzyme wells | Insulin-degrading enzyme (Homo sapiens), P14735 | activation, % at 5.96 µM;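 active means activation above the mean of all tested compounds plus 3 SD, set per screening campaign, cut at about 17% in these data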
HDAC3 inh = HDAC3 deacetylase inhibitors, primary screen, biochemical, fluorescence, cell-free homogeneous. inhibition, % at 8.3 µM. recombinant HDAC3, fluorogenic peptide/trypsin coupled. hit rate 0.15% among 320,000; in the data active means inhibition above about 26%, passing the limit was not always enough
Mot1 SUMO dose = growth restoration of Mot1-301 yeast on galactose, dose response, SUMO pathway inhibitor project, whole organism, S. cerevisiae, ATP luminescence, cherry-picked samples. S. cerevisiae Mot1-301 galactose growth, 24 h; -100 = growth of slx-deleted rescue strain. shares compounds with Mot1-301 SUMO. 2,300 tested, under 10 active. growth activity, percent, % at 42 µM;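 active means Signal drops as the depositor expects, and the fitted half-maximal dose is no more than ten times the top valid tested dose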;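 further: more negative values mean stronger growth rescue toward the control strain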
Of the large screens only hits and unclear results are named; the others gave an inactive call (follow-up assays come after a bar, where shown). In the library only some 2.1% were active in any assay of this set; here they are far more common.

Cc1ccc(/C=C/C(=O)NCc2ccncc2)cc1	none
O=C(C1CCN(S(=O)(=O)c2ccccc2)CC1)N1CCN(c2ccccc2F)CC1	none
Cc1c(CC(=O)O)c(=O)oc2cc(OCc3nn[nH]n3)ccc12	none
Cc1ccc(N(CC(=O)N2CCN(c3ccc(F)cc3)CC2)S(=O)(=O)c2c(C)noc2C)cc1	none
CC(C)CCn1c(C(C)O)nc2ccccc21 (stereo not given)	Mot1-301 SUMO 433 | Mot1 SUMO dose inactive
CCOc1ccc(OCC)c(NC(=O)C2COc3ccccc3O2)c1 (stereo not given)	Mot1-301 SUMO 824.4 | Mot1 SUMO dose inactive
CC(=O)Nc1ccc(C(=O)OCC(=O)N(c2ccccc2)C2CCCCC2)cc1	none
COC(=O)c1c(C)[nH]c(C(=O)CN(C)CC(=O)Nc2cccc(F)c2)c1C	none
CCCN(CC#CC(O)(c1ccccc1)c1cccnc1)CCC (stereo not given)	none
CC(=O)OCC(OC(C)=O)C(OC(C)=O)C(OC(C)=O)C(=O)Nc1ccccc1 (stereo not given)	Mot1-301 SUMO 386 | Mot1 SUMO dose inactive
COc1ccc(C2=NOC(Cn3nc(C(=O)NCc4ccccc4OC)cc3-c3ccccc3)C2)cc1 (stereo not given)	none
CCc1ccc(-c2nc(SCC(=O)N3CCOCC3)n[nH]2)cc1	Mot1-301 SUMO 527 | Mot1 SUMO dose inactive
Cc1cc2ncc(C(=O)N=CN(C)C)cn2n1	Mot1-301 SUMO 498.2 | Mot1 SUMO dose inactive
CCn1cc(C(=O)NCc2ccccn2)c(=O)c2cc(F)c(N3CCN(C)CC3)cc21	Mot1-301 SUMO 388 | Mot1 SUMO dose inactive
CCCCCNC(=O)c1ccc2c(=O)n(CC3CCCO3)c(=O)[nH]c2c1 (stereo not given)	Mot1-301 SUMO 773 | Mot1 SUMO dose inactive
C/C(CC(=O)NC1CCCCC1)=N\NC(=O)Cc1ccc(-c2ccccc2)cc1	Mot1-301 SUMO 437.0 | Mot1 SUMO dose inactive
O=C(COC(=O)C1=COCCO1)Nc1ccccc1	none
CC1CCN(CCCOc2ccc(OCc3ccccc3)cc2)CC1	Mot1-301 SUMO 551.4 | Mot1 SUMO dose inactive
Cc1cc(C(F)(F)F)c(C#N)c(=O)[nH]1	Mot1-301 SUMO active | Mot1 SUMO dose inactive
Cc1cc(C)c(CN2CCN(CCCn3cnc(C(=O)Nc4ccc(C)c(C)c4)n3)CC2)c(C)c1	none (no result: LANA-H2B inh, Mot1-301 SUMO, IDE inh, HDAC3 inh)
CCOC(=O)c1ccc(CNC(=O)Cn2nnc(-c3ccc(C)cc3)n2)o1	Mot1-301 SUMO active | Mot1 SUMO dose inactive
COc1ccc(CN(C)S(=O)(=O)c2nnc(NC(=O)c3ccccc3OC)s2)cc1OC	none
N#C/C(=C\c1ccc(O)cc1)C(=O)NCc1ccccc1	none
O=C(OCc1nnc(-c2ccccc2)o1)c1ccc([N+](=O)[O-])o1	Mot1-301 SUMO 743 | Mot1 SUMO dose inactive
O=C(NCCNc1ccc(Cl)cc1[N+](=O)[O-])c1ccccc1F	Mot1-301 SUMO 473.7 | Mot1 SUMO dose inactive
CC(C)(C)c1cc(NCCCn2ccnc2)n2ncc(-c3ccc(Cl)cc3)c2n1	Mot1-301 SUMO 622 | Mot1 SUMO dose inactive
COc1ccc2[nH]c(C(=O)N/N=C/c3ccccc3OC)cc2c1	Mot1-301 SUMO 502.9 | Mot1 SUMO dose inactive
CC(C)CC(=O)Nc1ccc(C(=O)CN2C(=O)NC3(CCOc4ccccc43)C2=O)cc1 (stereo not given)	Mot1-301 SUMO 566.4 | Mot1 SUMO dose inactive
CCC(C)NC(=O)c1cn(CC)c2cc(N3CCN(C(=O)c4ccco4)CC3)c(F)cc2c1=O (stereo not given)	none
CC(C)[C@H](NC(N)=O)C(=O)Nc1cccc(S(=O)(=O)NC2=NCCCCC2)c1	none (no result: LANA-H2B inh, Mot1-301 SUMO, IDE inh, HDAC3 inh)
O=C(COC(=O)CNC(=O)c1ccccc1Cl)Nc1ccccc1Cl	none
CCOC(=O)N1CCC(=NNC(=O)c2cc3ccccc3cc2O)CC1	none (no result: LANA-H2B inh, HDAC3 inh)
CCOc1ccc2[nH]c(C(=O)N/N=C/c3ccccc3OC)cc2c1	none
O=S1(=O)CC(N2CCCCC2)C(N2CCCCC2)C1 (stereo not given)	Mot1-301 SUMO 366.0 | Mot1 SUMO dose inactive
CC1CCCC(C)N1S(=O)(=O)c1ccc(Cl)cc1 (stereo not given)	none
CCCOc1ccc(Br)cc1CSC(=N)N	none
CN1C2CCC1/C(=C\c1ccc(F)cc1)C(=O)/C2=C/c1ccc(F)cc1	none

High-throughput results (PubChem)
